An excerpt weighted towards active compounds, which were near 3.5% of everything screened.
GPR151 ag: activators of human GPR151, primary screen, cell-based, PathHunter beta-arrestin, luminescence. PathHunter beta-arrestin GPR151 cells. 1% of 650,000 active. G-protein coupled receptor 151 (Homo sapiens), Q8TDV0. AID 1508602, 2020. activation, % at 11.2 µM; in the data active = activation above about 4.9%
Target sequence (Q8TDV0 whole entry, looked up): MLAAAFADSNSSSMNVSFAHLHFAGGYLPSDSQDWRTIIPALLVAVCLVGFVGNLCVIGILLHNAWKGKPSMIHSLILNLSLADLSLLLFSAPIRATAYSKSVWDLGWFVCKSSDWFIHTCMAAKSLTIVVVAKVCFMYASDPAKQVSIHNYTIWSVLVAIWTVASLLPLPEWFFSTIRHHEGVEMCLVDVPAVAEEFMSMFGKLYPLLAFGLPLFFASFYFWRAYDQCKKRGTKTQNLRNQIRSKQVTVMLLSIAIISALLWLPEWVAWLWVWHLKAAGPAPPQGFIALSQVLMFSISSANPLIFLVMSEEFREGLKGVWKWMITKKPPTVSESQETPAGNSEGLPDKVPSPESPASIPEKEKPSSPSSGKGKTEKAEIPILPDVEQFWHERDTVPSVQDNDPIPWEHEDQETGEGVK
TEAD-YAP block: TEAD-YAP interaction inhibition, primary screen, TEAD-YAP interaction inhibitor project, luminescence, HEK-TIYL cells. AID 1259422, 2018. TEAD-Gal4/YAP UAS-luciferase luminescence. 1.4% of 640,000 active. inhibition, % at 9.12 µM; in the data active = inhibition above about 32%
FBW7 act: FBW7 E3 ligase activators, primary screen, biochemical, AlphaScreen, human. F-box/WD repeat-containing protein 7 (Homo sapiens), Q969H0. AlphaScreen FBW7–phospho-cyclin E peptide binding, activator screen. normalized activity (activation), % at 26.1 µM. 0.13% of 650,000 active. AID 1259310, 2017; in the data active = normalized activity above about 1.9%;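 note: purified mutant Fbw7 with reduced substrate affinity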
MITF inh: MITF inhibitors, primary screen, biochemical, AlphaScreen, human; Microphthalmia-associated transcription factor (Homo sapiens), O75030; AlphaScreen MITF homodimerization, bead proximity signal; inhibition, % at 2.6 µM; 0.91% of 650,000 active; AID 1259374, 2018; in the data active = inhibition above about 50%
Hits are given with their value; – = inactive.

SMILES	GPR151 ag	TEAD-YAP block	FBW7 act	MITF inh
O=C(O)C/C(=C\c1ccc(N2CCOCC2)cc1)c1nc2ccccc2s1	–	75	–	–
COc1ccc(N(/C=C2\Sc3ccccc3C2=O)C(=O)c2ccc(C)cc2)cc1	–	41	–	–
CCN(CC)C(=O)C1CCCN(c2nc(Nc3ccccc3)c3ncn(-c4ccsc4)c3n2)C1 (stereo not drawn)	–	33.3	–	–
COc1ccc(C(=O)N2CCNC(=O)C2CC(=O)Nc2cccc(Cl)c2Cl)cc1 (stereo not drawn)	–	–	–	–
CN(Cc1cccc(F)c1)S(=O)(=O)/C=C/c1ccccc1	–	–	–	–
C=CCc1cccc(Cl)c1OCCCN1CCN(C)CC1	–	–	–	–
CNC(=O)c1ccccc1Nc1cc(Nc2ccccn2)ncc1C(F)(F)F	–	83	–	–
COC(=O)Nc1ccc(C(C)(C)C)cc1[N+](=O)[O-]	–	–	–	–
Cc1cc(C)c2c(N)c(C(=O)NC(C)c3ccccc3)sc2n1 (stereo not drawn)	–	–	2.3	–
CN1CCN(C2=CC(=[N+]3CCCCC3)CC(C)(C)C2)CC1	–	–	–	–
CC1CCN(S(=O)(=O)c2cccc(C(=O)Oc3cccc(NC(=O)c4ccccc4)c3)c2)CC1	–	36.6	–	–
CCCN(CCC)CCCN1C(=O)C2C(C(=O)Nc3ccc(F)c(Cl)c3)C3C=CC2(O3)C1C(=O)NC1CCCC(C)C1C (stereo not drawn)	–	–	–	–
O=C(O)CNc1cc(N2CCCCC2)c2noc3c2c1C(=O)c1ccccc1-3	–	59.2	–	–
CNC(=O)c1ccccc1Nc1cc(Nc2ccc3c(c2)CCC(=O)N3C)ncc1C(F)(F)F	–	78	–	–
Cc1nc(SCc2ccc(CSc3n[nH]c(C)n3)cc2)n[nH]1	–	83	–	–
CN1CC[C@@H](Oc2ccnc(C(=O)Nc3ccc4[nH]ncc4c3)c2)C1	–	66	–	–
CCCS(=O)(=O)N1CCN(Cc2ccc(OC)cc2OC)CC1	–	–	–	–
c1ccc(Nc2nc(N3CCCCC3)c3ccccc3n2)cc1	–	42	–	–
CCOC(=O)C(/C(C)=N\NC(=O)c1cccs1)C(C)C (stereo not drawn)	–	–	–	–
CCOC(=O)c1ccc(COC(=O)c2ccccc2NC)cc1	–	–	2.2	–
O=C(CN1C(=O)CSC1=O)N1Cc2ccccc2OC(c2ccccc2)C1 (stereo not drawn)	–	–	–	–
Cc1ccc(N=Cc2sc3ccccc3c2O)cc1	–	80	–	–
Cc1cccc(-n2ncc3c(N4CCCC(C)C4)ncnc32)c1 (stereo not drawn)	–	96	–	–
COc1ccc(NC(=O)c2c(F)cccc2Cl)cc1S(=O)(=O)N1CCCCC1	–	–	–	–
Cc1ccc2cc3c(nc2c1C)OC(C)C(=O)N(Cc1ccco1)C3 (stereo not drawn)	–	55.6	–	–
SMILES	GPR151 ag	TEAD-YAP block	FBW7 act	MITF inh
COc1ccc(CC2=NOC(CNC(=O)c3ccccc3Cl)C2)cc1 (stereo not drawn)	–	–	–	–
CCOC(=O)c1[nH]c(C)c(CN(C2CCCCC2)S(C)(=O)=O)c1C	–	51.9	–	–
CC(=O)Nc1ccc(Nc2ncnc3c2nc(-c2ccc(C(=O)N4CCN(C)CC4)cc2)n3C(C)C)cc1	–	–	–	–
COc1ccc(-c2cnc3ccc(NCc4ccco4)nn23)c(OC)c1	–	–	–	–
CCC1(O)CC2CN(CCc3c([nH]c4ccccc34)[C@@](C(=O)OC)(c3cc4c(cc3OC)N(C=O)C3[C@]45CCN4CC=C[C@@](CC)([C@@H](OC(C)=O)[C@]3(O)C(=O)OC)[C@H]45)C2)C1 (stereo partly drawn)	–	69	–	–
Cc1ccc(C(=O)c2cccc(N)c2)cc1C	–	57	–	–
Cc1ccc(NCCCC(=O)N/N=C/c2ccc(C)o2)cc1	–	–	–	–
O=C(NCC1CCC2(CCN(C(=O)c3ccoc3)CC2)O1)c1ccc(F)c(Cl)c1 (stereo not drawn)	–	–	–	–
Oc1ccc(CN2CCN(c3ccc(F)cc3)CC2)c2cccnc12	–	–	–	–
CCC(C)(C)C1CCc2c(sc(NC(C)=O)c2C(N)=O)C1 (stereo not drawn)	–	–	–	–
Cc1ccc(C2C(C#N)=C(N)Oc3c2ccc2cccnc32)cc1 (stereo not drawn)	–	37	–	–
COc1ccc(OC)c(CN2CCC3(CCC(CNC(=O)C(C)C)O3)CC2)c1 (stereo not drawn)	–	–	–	–
CCOc1ccccc1-c1c2cc(O)c(=O)cc-2oc2cc(O)c(O)cc12	–	–	–	103.0
CCn1c(O)c(C=Nc2ccccc2Cl)sc1=S	–	32.4	–	–
COc1ccc(/C=C2/C(=O)NC(=O)N(Cc3ccco3)C2=O)cc1C	–	–	–	59

Screening data: PubChem BioAssay, The Scripps Research Institute Molecular Screening Center
